The values that follow come from PubChem BioAssay.

Active and inactive are the calls of the source.

For assay [1], the system named is Human papillomavirus type 1a protein E7 (residues 44-93). The assay is described as follows: small molecules binding HPV E7 44-93 – biochemical, small-molecule microarray, residues 44-93, 635 nm fluorescence, primary screen (AID 1108).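 Further: E7 fragment applied at 1 µg/mL in TBST for 1 h at 4 C; score combines spot fluorescence with its signal to noise ratio.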 To be noted: fluorescence 635 nm, higher = more signal.
Assay [2] can be described thus: hepatitis C replication reporter changes, two-sided – Huh7 cells, luciferase reporter, HCV replication inhibitor project, primary screen (AID 1109).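 Further: huh7 hepatoma cells harbouring a luciferase neomycin HCV replicon reporter; luciferase luminescence as measure of HCV replicon replication; test concentration not given here.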 The note with it: Huh7 HCV replicon luciferase reporter, 48 h; higher = more signal. A general note: In a reporter assay the amount or activity of a reporter protein is the signal.
The target of assay [3] is Left-right determination factor 2 (Homo sapiens) (UniProt O00292). Kind of assay: small molecules binding LEFTY2 protein – biochemical, small-molecule microarray, 635 nm fluorescence scan, primary screen (AID 1110). To be noted: higher = more signal.
Sequence of Left-right determination factor 2 (Homo sapiens) (O00292 whole entry, looked up): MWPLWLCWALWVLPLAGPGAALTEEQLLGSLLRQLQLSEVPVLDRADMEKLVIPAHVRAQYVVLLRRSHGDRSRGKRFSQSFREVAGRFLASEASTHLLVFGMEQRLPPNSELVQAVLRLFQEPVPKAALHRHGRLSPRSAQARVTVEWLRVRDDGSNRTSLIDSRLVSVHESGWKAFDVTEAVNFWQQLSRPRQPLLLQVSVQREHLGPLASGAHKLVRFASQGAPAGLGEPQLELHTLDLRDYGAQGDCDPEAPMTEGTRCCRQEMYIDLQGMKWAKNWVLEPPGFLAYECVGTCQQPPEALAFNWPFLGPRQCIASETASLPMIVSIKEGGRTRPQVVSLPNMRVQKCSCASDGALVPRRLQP
Assay [4] deals with Calmodulin-1 (Homo sapiens) (UniProt P0DP23). Kind of assay: small molecules binding calmodulin-1 with EGTA – biochemical, small-molecule microarray, Cy5-labelled CALM1, profiling panel (AID 1111).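 Further: labelled calmodulin applied in Tris saline Tween buffer holding calcium plus EGTA and DTT.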 The note with it: Cy5-CALM1 binding fluorescence, higher = more signal.
For assay [5] the target is unchanged. The assay is described as follows: small molecules binding Ca-loaded calmodulin-1 – biochemical, small-molecule microarray, Cy5-labelled CALM1, plus calcium, artefact control for SMM control-protein annotation, profiling panel (AID 1112).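 Further: score merges spot fluorescence with signal to noise from triplicate slides.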 To be noted: Cy5-CALM1 binding fluorescence, higher = more signal.
The nature of assay [6]: probe aWnt5a binding to arrayed compounds – biochemical, biotinylated probe, 635/667 nm fluorescence, primary screen (AID 1113).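 Further: score merges 667 nm fluorescence intensity with signal-to-noise per printed feature.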 The note with it: small-molecule microarray, higher = more signal.
The nature of assay [7]: probe aShh binding to arrayed compounds – biochemical, biotinylated probe, 635/667 nm fluorescence, primary screen (AID 1114).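 Further: probe is biotin-labelled aShh protein from a stem cell growth factor screen; measures binding of labelled protein to compounds printed on the slide; score merges feature fluorescence at 667 nm with signal-to-noise.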 The note with it: small-molecule microarray, higher = more signal.
Assay [8] is described as follows: probe aNog binding to arrayed compounds – biochemical, biotinylated probe, 635/667 nm fluorescence, primary screen (AID 1115).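 Further: probe is biotinylated aNog protein used at 0.15 µg/mL for 1 h at 4 C; z-score combines 667 nm fluorescence of each spot with its signal to noise.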 The note with it: small-molecule microarray, higher = more signal.
Assay [9] concerns the target Torsin-1A-interacting protein 1 (Homo sapiens) (UniProt Q5JTV8). The assay is described as follows: compound microarray binding of lysate hLAP1 – cell lysate, small-molecule microarray, COS7 lysate, 635/667 nm fluorescence, primary screen (AID 1116). The note with it: 635 nm fluorescence, higher = more signal.
The target of assay [10] is Alpha-bungarotoxin (Bungarus multicinctus) (UniProt P60615). The assay is described as follows: compounds binding labelled alpha-BTX control protein – biochemical, small-molecule microarray, Alexa647 label, 635/667 nm fluorescence, artefact control for SMM control protein annotation, profiling panel (AID 1117). The note with it: alpha-BTX-A647 binding fluorescence, higher = more signal.
Sequence of Alpha-bungarotoxin (Bungarus multicinctus) (P60615 whole entry, looked up): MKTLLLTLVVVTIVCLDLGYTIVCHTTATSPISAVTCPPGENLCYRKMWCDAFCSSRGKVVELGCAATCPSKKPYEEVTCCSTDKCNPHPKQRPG

In assay [11] the target is Albumin (Bos taurus) (UniProt P02769). The assay is described as follows: compounds binding labelled BSA control protein – biochemical, small-molecule microarray, Alexa647 label, 635/667 nm fluorescence, artefact control for SMM control protein annotation, profiling panel (AID 1118).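 Further: score merges 667 nm emission intensity and signal-to-noise per printed compound spot.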 To be noted: BSA-A647 binding, fluorescence 635 nm, higher = more signal.
Sequence of Albumin (Bos taurus) (P02769 whole entry, looked up): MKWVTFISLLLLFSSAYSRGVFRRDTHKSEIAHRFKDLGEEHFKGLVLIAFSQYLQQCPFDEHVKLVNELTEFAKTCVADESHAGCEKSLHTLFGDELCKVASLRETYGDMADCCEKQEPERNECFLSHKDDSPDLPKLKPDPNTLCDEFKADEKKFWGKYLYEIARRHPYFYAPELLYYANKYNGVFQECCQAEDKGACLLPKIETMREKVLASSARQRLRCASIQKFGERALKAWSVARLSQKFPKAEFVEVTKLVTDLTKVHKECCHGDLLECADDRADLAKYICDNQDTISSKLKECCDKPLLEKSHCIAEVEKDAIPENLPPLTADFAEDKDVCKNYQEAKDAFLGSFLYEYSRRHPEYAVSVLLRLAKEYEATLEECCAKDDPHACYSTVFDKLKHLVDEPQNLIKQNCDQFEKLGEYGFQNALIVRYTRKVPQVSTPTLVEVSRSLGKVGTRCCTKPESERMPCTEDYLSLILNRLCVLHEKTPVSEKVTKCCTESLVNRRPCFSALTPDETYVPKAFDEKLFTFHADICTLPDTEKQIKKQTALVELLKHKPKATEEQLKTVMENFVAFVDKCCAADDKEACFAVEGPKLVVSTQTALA
The nature of assay [12]: probe aXIP binding to arrayed compounds – biochemical, NeuroSMM set, 635/667 nm fluorescence, primary screen (AID 1119).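 Further: probe is the protein aXip251-270 applied at 1 µg/mL to compound-printed slides; binding of probe to printed compounds measured as 667 nm fluorescence plus signal to noise.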 The note with it: small-molecule microarray, higher = more signal, called active from +8 up or from −8 down.
Assay [13] in a line: probe aNOTCH3 binding on compound microarray – biochemical, small-molecule microarray, 635/667 nm fluorescence, primary screen (AID 1120).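 Further: probe is a biotin-tagged antibody raised against NOTCH3 rather than NOTCH3 protein; score merges spot fluorescence near 667 nm with spot signal to noise.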 The note with it: higher = more signal.
A short description of assay [14]: probe aNOTCH2 binding on compound microarray – biochemical, small-molecule microarray, 635/667 nm fluorescence, primary screen (AID 1121).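 Further: score merges feature fluorescence read at 667 nm with its signal to noise.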 To be noted: higher = more signal.
The target of assay [15] is Carbonic anhydrase 2 (Homo sapiens) (UniProt P00918). Kind of assay: compounds binding carbonic anhydrase 2 – biochemical, small-molecule microarray, Alexa647-labelled CAII, profiling panel (AID 1122). To be noted: CAII-A647 binding fluorescence, higher = more signal.
Assay [16] in a line: COS7 lysate on small-molecule microarray, probe aHis, 635 nm (AID 1123).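 Further: z-score combines 667nm fluorescence intensity with signal-to-noise per printed compound spot.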 To be noted: COS7 cell lysate, fluorescence, higher = more signal.
A short description of assay [17]: probe aLAP1 signal on lysate-treated microarray – cell lysate, small-molecule microarray, COS7 lysate, primary screen (AID 1124).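 Further: lysate comes from COS7 cells expressing LAP1 and is applied at 0.3 µg/mL; score merges spot fluorescence near 667 nm with signal-to-noise over triplicate slides.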 The note with it: probe aLAP1, fluorescence, higher = more signal.
Assay [18] deals with Sam68 (KHDRBS1). The assay is described as follows: compounds binding KHDRBS1 protein – biochemical, small-molecule microarray, 635 nm fluorescence, primary screen (AID 1125).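 Further: score merges 667 nm channel intensity with signal to noise over triplicate slides.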 The note with it: higher = more signal.
Assay [19] concerns Chordin-like protein 2 (CHRDL2). Kind of assay: compounds binding chordin-like 2 – biochemical, small-molecule microarray, 635 nm fluorescence, primary screen (AID 1126).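 Further: printed compound slides probed with Chrdl2 protein at 4 µg/mL for 1 h at 4 C; score merges 667 nm emission intensity with signal to noise over three replicate slides.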 The note with it: fluorescence 635 nm, higher = more signal.
Assay [20] has as its target Concanavalin-A (Canavalia ensiformis) (UniProt P02866). The assay is described as follows: compounds binding concanavalin A lectin – biochemical, small-molecule microarray, Alexa647 label, 635 nm, artefact control for SMM control protein annotation, primary screen (AID 1127).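 Further: z combines 667 nm emission intensity with signal-to-noise across three replicate slides.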 The note with it: ConA-A647 binding fluorescence, higher = more signal.

Sequence of Torsin-1A-interacting protein 1 (Homo sapiens) (Q5JTV8 whole entry, looked up): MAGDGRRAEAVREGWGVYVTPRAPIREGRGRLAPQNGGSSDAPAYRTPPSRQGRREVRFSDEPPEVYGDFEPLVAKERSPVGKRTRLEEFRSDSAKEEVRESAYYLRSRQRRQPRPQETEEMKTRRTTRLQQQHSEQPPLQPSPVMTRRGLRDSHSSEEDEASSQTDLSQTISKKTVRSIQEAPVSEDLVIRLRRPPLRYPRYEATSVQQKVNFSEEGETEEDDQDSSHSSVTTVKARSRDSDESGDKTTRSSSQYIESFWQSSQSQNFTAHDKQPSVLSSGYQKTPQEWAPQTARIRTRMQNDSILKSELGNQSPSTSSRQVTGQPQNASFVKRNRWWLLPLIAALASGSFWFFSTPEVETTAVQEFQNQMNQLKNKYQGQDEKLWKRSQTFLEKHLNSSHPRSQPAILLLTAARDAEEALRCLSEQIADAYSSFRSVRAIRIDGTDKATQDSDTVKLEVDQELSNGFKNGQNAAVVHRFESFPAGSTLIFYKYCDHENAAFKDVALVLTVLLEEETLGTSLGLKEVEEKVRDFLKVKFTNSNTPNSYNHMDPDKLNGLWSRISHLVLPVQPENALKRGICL
Sequence of Concanavalin-A (Canavalia ensiformis) (P02866 whole entry, looked up): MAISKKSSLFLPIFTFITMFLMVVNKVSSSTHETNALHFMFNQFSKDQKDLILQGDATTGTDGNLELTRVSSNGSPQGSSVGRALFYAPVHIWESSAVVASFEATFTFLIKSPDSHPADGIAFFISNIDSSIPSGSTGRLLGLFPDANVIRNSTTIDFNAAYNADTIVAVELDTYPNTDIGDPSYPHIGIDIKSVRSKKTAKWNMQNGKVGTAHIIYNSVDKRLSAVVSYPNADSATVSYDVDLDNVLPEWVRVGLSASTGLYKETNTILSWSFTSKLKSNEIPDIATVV

As to `Cc1ccc(S[C@]2(C(=O)NCc3ccccc3)CC(=O)N(C(C)C)[C@@H]2c2ccc(CO)cc2I)cc1`, the composite z-score in assay [1] was 1.34; in assay [3], -1.26; in [4], 0.436; in assay [5] it was 0.475; in assay [6], -0.243; in assay [7], -0.229. For the same molecule, the composite z-score in assay [8] is 0.962; in assay [9], 0.877; in assay [10] it was -0.613; in [11] it was 0.838; in assay [13], -0.221; in [14], -0.0268. For the same molecule, the composite z-score is 0.304 in assay [15]; 2.56 in assay [16]; 0.704 in assay [17]; -0.29 in assay [18]; -1.59 in assay [19]; -1.29 in [20]. The z-score in [2] is -1.52. In addition, in assay [12], the composite Z-score is 0.46 (inactive).
On to `CC(C)C(CO)N1C(=O)[C@]2(C)C3C(=O)OCCC/C=C\[C@H]3OC23C=CCN(c2ccc(Cl)cc2)C(=O)[C@@H]13` (stereo not given in full), for which the composite z-score in assay [1] is 0.964; in [3], -1.03; in assay [4], -0.224; in assay [5], -0.193; in assay [6], -0.131; in [7], -0.138. For the same molecule, the composite z-score in assay [8] is 0.563; in assay [9], -0.0952; in assay [10] it was -0.28; in [11], -0.187; in assay [13], -0.157; in [14], -0.164. The composite z-score in assay [15] was 0.853; in assay [16], 3.39; in [17] it was 0.32; in assay [18], 0.36; in [19], -0.883; in [20] it was -0.522. Also, the z-score in assay [2] is 0.344. Besides, the composite Z-score in [12] is -0.132 (inactive).
Consider `CC(C)(C)OC(=O)CC[C@]1(C(=O)N2CCOCC2)N=C(c2ccc(OCCCO)cc2)O[C@H]1c1ccccc1`, for which the composite z-score was 0.79 in assay [1]; -0.356 in assay [3]; 0.0137 in [4]; -0.031 in assay [5]; -0.0459 in assay [6]; -0.27 in [7]. Besides, the composite z-score was -0.375 in [8]; 1.07 in assay [9]; 0.109 in assay [10]; 0.969 in assay [11]; 0.116 in assay [13]; -0.17 in [14]. Besides, the composite z-score in assay [15] was 0.834; in assay [16], 2.75; in assay [17], 0.135; in [18], 1.02; in [19], -0.267; in assay [20], 0.838. Moreover, the z-score in assay [2] is -0.304. The composite Z-score in assay [12] is -0.131 (inactive).
For the molecule `O=C(CS)NCCCCCCNC(=O)[C@@H]1C[C@@H]2C(=O)N3CCC[C@H]3C(=O)N2[C@@H]1c1cccc(OCCO)c1`, the composite z-score is 1.41 in assay [1]; 0.289 in assay [3]; 1.49 in assay [4]; 0.36 in [5]; 0.206 in assay [6]; -0.0866 in assay [7]. For the same molecule, the composite z-score is 0.0482 in assay [8]; 1.41 in assay [9]; 2.16 in [10]; 0.848 in [11]; -0.225 in assay [13]; 0.0063 in assay [14]. For the same molecule, the composite z-score in [15] is 0.635; in [16], 2.81; in [17], -0.0386; in assay [18], 1.3; in assay [19], 0.454; in assay [20], 1.1. In assay [2], this molecule had a z-score of 0.0871. Also, the composite Z-score in assay [12] is -0.19 (inactive).
With `C[C@H]1C2=C3C(CC[C@H]4C(OCc5ccc(F)cc5C(F)(F)F)OC[C@](C)([C@@H]34)N(C(=O)OC(C)(C)C)C2)C(CO)C1CO` (stereo not given in full), the composite z-score is 1.34 in [1]; -0.593 in assay [3]; 2.4 in [4]; 0.861 in [5]; 0.114 in [6]; 0.255 in [7]. Besides, the composite z-score was -0.697 in [8]; 0.222 in assay [9]; 0.671 in [10]; 0.953 in [11]; 0.266 in assay [13]; 0.0831 in [14]. Moreover, the composite z-score in assay [15] is 0.352; in assay [16], 3.19; in assay [17] it was 0.505; in assay [18], 1.31; in assay [19] it was -1.44; in [20], 0.862. For the same molecule, the z-score in assay [2] was -2.81. For the same molecule, the composite Z-score in assay [12] was 1.08 (inactive).
Take `COc1ccc(NN2C(C(O)c3ccccn3)C=CC3C(=O)N(C4CCCCC4)C(=O)C32)cc1` (stereo not given): the composite z-score in assay [1] is 1.41; in assay [3] it was -0.188; in assay [4], 1.58; in [5], 0.37; in assay [6], 0.0391; in assay [7], 0.0875. The composite z-score in [8] was 1.17; in assay [9] it was 0.766; in [10], 0.887; in assay [11], 0.907; in [13], 0.263; in assay [14], 0.0117. Besides, the composite z-score in [15] was 0.7; in assay [16] it was 2.24; in assay [17], 0.969; in assay [18], 1.3; in assay [19] it was -0.203; in assay [20] it was 1.14. This molecule also yielded a z-score in assay [2] of -0.602. Further, in [12], the composite Z-score is 0.0797 (inactive).
